# The source made the active and inactive calls. The calls were made as follows: active = hit-call score of the fitted dose curve at least 0.9, where 1 is the maximum; inactive = score below 0.9.
# Assay: ATG_CMV_CIS: Attagene CIS-FACTORIAL HepG2 Assay for human CMV (Internal Marker) (AID 2282928);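 also: endpoint acts as a background internal control marker rather than a target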
# Settings: HepG2 CMV promoter reporter, transcription factor profiling; actives raise or lower the signal
# Procedure: ATG_CIS is a cell-based, multiplexed-readout assay that uses HepG2, a human liver cell line, with measurements taken at 24 hours after chemical dosing in a 24-well plate.ATG_CMV_CIS is one of 52 assay component(s) measured or calculated from the ATG_CIS assay. It is designed to make measurements of mRNA induction, a form of inducible reporter, as detected with fluorescence intensity signals by Reverse transcription polymerase chain reaction (RT-PCR) and Capillary electrophoresis technology.Data from the assay component ATG_CMV_CIS was analyzed into 1 assay endpoint. This assay endpoint, ATG_CMV_CIS, was analyzed with bidirectional fitting relative to DMSO as the negative control and baseline of activity. Using a type of inducible reporter, measures of mRNA for gain or loss-of-signal activity can be used to understand the background control at the transcription factor-level as they relate to the gene . Furthermore, this assay endpoint can be referred to as a secondary readout, because this assay has produced multiple assay endpoints where this one serves a background control function. To generalize the intended target to other relatable targets, this assay endpoint is annotated to the background measurement intended target family, where the subfamily is internal marker.
# Human liver HepG2 cells are transiently transfected with multiple reporter transcription units (MRTUs) in 6-well plates using FuGene 6 reagent (Roche; 3 ml FuGene/1 mg DNA). The MRTU constructs are regulated by a cis-regulating element (promoter). […] A major difference between the CIS and TRANS system is that in CIS activities of endogenous TFs are measured, whereas the TRANS assay evaluates changes in activities of exogenous, chimeric NR-Gal4 proteins. […] At the end of 24 hour incubation, total RNA was isolated using TriZol reagent (Invitrogen). The isolated RNA is then reverse-transcribed using oligo(dT) primer and Mo-MLV reverse transcriptase (Invitrogen) with DNAse I (Ambion) treatment for 30 min. The one-tenth of the produced cDNA was amplified by PCR using Taq DNA polymerase (Invitrogen) and two reporter sequence-specific primers. The PCR products were fluorescently labeled by primer extension with 6-arboxyfluorescein (6-FAM) 5'-labeled reporter sequence-specific primer (2 min at 95 C, 20 s at 68 C and 10 min at 72 C) and these products were digested with 5U of HpaI (New England Biolabs) for 2h at 37 C. The fragments were purified using Qiaquick PCR columns (Qiagen), analyzed on an ABI 3130xL genetic analyzer (Applied Biosystems) with peak positions identified by using a set of X-rhodamine (ROX)-labeled MapMarker1000 molecular weight standards (BioVentures). The raw capillary electrophoresis data was processed using Attagraph software (Attagene).
SMILES,outcome,AC50
CCCCC(CC)CCC(CC(C)C)OS(=O)(=O)O (stereo not given),inactive,–
CCCCC/C=C\CCC=O,inactive,–
C[C@]12C=CC(=O)C=C1CC[C@@H]1[C@@H]2[C@@H](O)C[C@@]2(C)[C@H]1CC[C@]2(O)C(=O)CO,inactive,–
COC(=O)/C=C/C(C)=C\C=C\C(C)=C\C=C\C=C(C)\C=C\C=C(C)\C=C\C(=O)O,inactive,–
CC(=O)OCC(=O)[C@@]12N=C(C)O[C@@H]1C[C@H]1[C@@H]3CCC4=CC(=O)C=C[C@]4(C)[C@H]3[C@@H](O)C[C@@]12C,inactive,–
COc1cc(NC(=O)CC(C)=O)c(OC)cc1Cl,inactive,–
O=C(O)CC(C(=O)O)C(CC(=O)O)C(=O)O (stereo not given),inactive,–
Cc1cnc(NC(=O)C2=C(O)c3ccccc3S(=O)(=O)N2C)s1,inactive,–
Cc1ccc(C(C)(C)C)cc1,inactive,–
O=S(=O)(O)CC(O)CCl (stereo not given),inactive,–
COC(=O)c1ccccc1OC,inactive,–
Nc1ccc(N=Nc2ccccc2)c(N)n1,inactive,–
O=C(Nc1ccccc1)c1ccccc1O,inactive,–
O=C1CCCCCCCCCCCCCCCO1,–,72.9 µM (active)
O=C1CC2CC1C1CCCC21 (stereo not given),inactive,–
O=C1C(N(CO)C(=O)NCO)N(CO)C(=O)N1CO (stereo not given),inactive,–
CCCCCCCOC(=O)CCC,inactive,–
O=C(C=Cc1ccccc1)OCc1ccccc1,inactive,–
CCCCOCCOC(=O)COc1nc(Cl)c(Cl)cc1Cl,inactive,–
CCOC(F)(F)C(F)(F)C(F)(F)C(F)(F)F,inactive,–

SMILES,outcome,AC50
C[C@]12CCC(=O)C=C1CC[C@@H]1[C@@H]2C(=O)C[C@@]2(C)[C@H]1CC[C@]2(O)C(=O)CO,inactive,–
CCCCNc1ccc(NCCCC)c2c1C(=O)c1ccccc1C2=O,inactive,–
O=C1CCCCCCCCCCC(=O)OCCO1,inactive,–
NC(=O)C1CO1 (stereo not given),inactive,–
CCCCCCOc1cc(C)c(O)c(C)c1C,inactive,–
Cc1ccc(C(C)c2ccc(C)c(C)c2)cc1C,–,40.9 µM (active)
ON(Cc1ccccc1)Cc1ccccc1,inactive,–
NCCCN1CCN(CCCN)CC1,inactive,–
c1ccc(CNCc2ccccc2)cc1,inactive,–
c1cc(C(c2ccc(OCC3CO3)cc2)C(c2ccc(OCC3CO3)cc2)c2ccc(OCC3CO3)cc2)ccc1OCC1CO1 (stereo not given),–,64.3 µM (active)
Nc1ccc(Cl)cc1Cl,inactive,–
CC(C)=CC1CC(C)CCO1 (stereo not given),inactive,–
O=C1CCC(=O)N1Cl,inactive,–
CCCCCCC1(C)CCC(=O)O1 (stereo not given),inactive,–
NC(=O)OCC(COC(N)=O)c1ccccc1,inactive,–
CC1=CC[C@H](C(C)C)C=C1,inactive,–
O=[N+]([O-])C1(Br)COCOC1,inactive,–
CCCC(C)CCC(C)=O (stereo not given),inactive,–
CCCCCCCC/C=C\CCCCCCCC(=O)OCCO,inactive,–
Nc1ccc2cc3ccccc3cc2c1,inactive,–
